Among the data in PubChem BioAssay are composite z-score and z-score values, retold here.

For assay [1], the system named is Plasmodium falciparum Sir2 (PF13_0152, Sir2A). Put plainly: Plasmodium falciparum Sir2A binding compounds – biochemical, small-molecule microarray, 635 nm fluorescence, primary screen (AID 1098).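 Note: score merges spot fluorescence intensity with its signal-to-noise ratio.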 Particulars: fluorescence 635 nm, higher = more signal.
A short description of assay [2]: probe aDKK1 binding to arrayed compounds – biochemical, biotinylated probe, 635/667 nm fluorescence, primary screen (AID 1099).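 Note: score merges 667nm spot fluorescence with signal to noise across triplicate slides.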 Particulars: small-molecule microarray, higher = more signal.
A short description of assay [3]: probe aCHRDL2 binding to arrayed compounds – biochemical, biotinylated probe, 635/667 nm fluorescence, primary screen (AID 1100). Particulars: small-molecule microarray, higher = more signal.
Assay [4] can be described thus: change in splice reporter luminescence, either direction, cell-based, HEK293, spliceosome inhibition project, primary screen (AID 1101).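 Note: HEK293 cells carrying a splicing-competent luciferase reporter gene; test concentration not given here.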 Particulars: HEK293 splicing luciferase reporter, 24 h, higher = more signal, called active from +8 up or from −8 down. On the technique in general: In a reporter assay the amount or activity of a reporter protein is the signal.
The target in assay [5] is Fibroblast growth factor 10 (Homo sapiens) (UniProt O15520). Put plainly: compounds binding fibroblast growth factor 10 – biochemical, small-molecule microarray, 635 nm fluorescence, primary screen (AID 1102). Particulars: FGF10 binding, fluorescence 635 nm, higher = more signal.
The test system of assay [6] is glycogen synthase kinase-3 (GSK3A per assay name; protocol says GSK3B). Put plainly: compounds binding glycogen synthase kinase-3 – biochemical, small-molecule microarray, 635 nm fluorescence, GSK3A, primary screen (AID 1103). Note: the record names both GSK3A and GSK3B. Particulars: fluorescence 635 nm, higher = more signal.
In assay [7] the target is Epidermal growth factor receptor (Homo sapiens) (UniProt P00533). The experiment in a line: compounds binding epidermal growth factor receptor – biochemical, small-molecule microarray, 635 nm fluorescence, primary screen (AID 1104).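 Note: score merges 667 nm emission intensity with spot signal to noise over triplicate slides.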 Particulars: EGFR binding, higher = more signal.
Assay [8] has as its target Follistatin-related protein 3 (Homo sapiens) (UniProt O95633). The experiment in a line: compounds binding follistatin-related protein 3 – biochemical, small-molecule microarray, 635 nm fluorescence, primary screen (AID 1105).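 Note: score merges emission near 667 nm and signal to noise per printed spot across three slides.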 Particulars: FSTL3 binding, higher = more signal.
Assay [9] addresses Dickkopf-related protein 1 (Homo sapiens) (UniProt O94907). Put plainly: small molecules binding DKK1 protein – biochemical, small-molecule microarray, 635 nm fluorescence scan, primary screen (AID 1106).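 Note: score merges emission near 667 nm with signal to noise over three replicate slides.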 Particulars: higher = more signal.
Assay [10] has as its system Inhibin beta A chain (activin A). Put plainly: small molecules binding activin A – biochemical, small-molecule microarray, 635 nm fluorescence scan, primary screen (AID 1107).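 Note: mouse activin A protein probed at 4.33 µg/mL on printed slides; score merges bound-protein fluorescence near 667 nm with spot signal-to-noise.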 Particulars: INHBA, higher = more signal.
In assay [11] the test system is Human papillomavirus type 1a protein E7 (residues 44-93). Put plainly: small molecules binding HPV E7 44-93 – biochemical, small-molecule microarray, residues 44-93, 635 nm fluorescence, primary screen (AID 1108).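 Note: E7 fragment applied at 1 µg/mL in TBST for 1 h at 4 C; score combines spot fluorescence with its signal to noise ratio.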 Particulars: fluorescence 635 nm, higher = more signal.
Assay [12] in a line: hepatitis C replication reporter changes, two-sided – Huh7 cells, luciferase reporter, HCV replication inhibitor project, primary screen (AID 1109).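 Note: huh7 hepatoma cells harbouring a luciferase neomycin HCV replicon reporter; luciferase luminescence as measure of HCV replicon replication; test concentration not given here.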 Particulars: Huh7 HCV replicon luciferase reporter, 48 h; higher = more signal.
For assay [13], the target named is Left-right determination factor 2 (Homo sapiens) (UniProt O00292). The experiment in a line: small molecules binding LEFTY2 protein – biochemical, small-molecule microarray, 635 nm fluorescence scan, primary screen (AID 1110). Particulars: higher = more signal.
Assay [14] deals with Calmodulin-1 (Homo sapiens) (UniProt P0DP23). The experiment in a line: small molecules binding calmodulin-1 with EGTA – biochemical, small-molecule microarray, Cy5-labelled CALM1, profiling panel (AID 1111).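 Note: labelled calmodulin applied in Tris saline Tween buffer holding calcium plus EGTA and DTT.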 Particulars: Cy5-CALM1 binding fluorescence, higher = more signal.
The target is the same in assay [15]. Put plainly: small molecules binding Ca-loaded calmodulin-1 – biochemical, small-molecule microarray, Cy5-labelled CALM1, plus calcium, artefact control for SMM control-protein annotation, profiling panel (AID 1112).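 Note: score merges spot fluorescence with signal to noise from triplicate slides.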 Particulars: Cy5-CALM1 binding fluorescence, higher = more signal.
The nature of assay [16]: probe aWnt5a binding to arrayed compounds – biochemical, biotinylated probe, 635/667 nm fluorescence, primary screen (AID 1113).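 Note: score merges 667 nm fluorescence intensity with signal-to-noise per printed feature.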 Particulars: small-molecule microarray, higher = more signal.
A short description of assay [17]: probe aShh binding to arrayed compounds – biochemical, biotinylated probe, 635/667 nm fluorescence, primary screen (AID 1114).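 Note: probe is biotin-labelled aShh protein from a stem cell growth factor screen; measures binding of labelled protein to compounds printed on the slide; score merges feature fluorescence at 667 nm with signal-to-noise.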 Particulars: small-molecule microarray, higher = more signal.
Assay [18] is described as follows: probe aNog binding to arrayed compounds – biochemical, biotinylated probe, 635/667 nm fluorescence, primary screen (AID 1115).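 Note: probe is biotinylated aNog protein used at 0.15 µg/mL for 1 h at 4 C; z-score combines 667 nm fluorescence of each spot with its signal to noise.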 Particulars: small-molecule microarray, higher = more signal.
Assay [19] deals with Torsin-1A-interacting protein 1 (Homo sapiens) (UniProt Q5JTV8). Put plainly: compound microarray binding of lysate hLAP1 – cell lysate, small-molecule microarray, COS7 lysate, 635/667 nm fluorescence, primary screen (AID 1116). Particulars: 635 nm fluorescence, higher = more signal.
Assay [20] addresses Alpha-bungarotoxin (Bungarus multicinctus) (UniProt P60615). Put plainly: compounds binding labelled alpha-BTX control protein – biochemical, small-molecule microarray, Alexa647 label, 635/667 nm fluorescence, artefact control for SMM control protein annotation, profiling panel (AID 1117). Particulars: alpha-BTX-A647 binding fluorescence, higher = more signal.

SMILES strings stand for the structures. Activity calls are given as the source filed them.

Sequence of Left-right determination factor 2 (Homo sapiens) (O00292 whole entry, looked up): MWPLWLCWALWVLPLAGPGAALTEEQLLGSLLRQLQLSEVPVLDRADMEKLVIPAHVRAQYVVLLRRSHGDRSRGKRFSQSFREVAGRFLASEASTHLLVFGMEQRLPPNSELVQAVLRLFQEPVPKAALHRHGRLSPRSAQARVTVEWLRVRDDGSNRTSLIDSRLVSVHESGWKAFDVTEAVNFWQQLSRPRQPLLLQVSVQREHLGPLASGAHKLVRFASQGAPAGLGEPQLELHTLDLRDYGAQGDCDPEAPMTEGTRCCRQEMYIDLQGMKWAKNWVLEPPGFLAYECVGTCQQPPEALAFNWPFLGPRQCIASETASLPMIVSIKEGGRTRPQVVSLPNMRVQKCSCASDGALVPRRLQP
Sequence of Dickkopf-related protein 1 (Homo sapiens) (O94907 whole entry, looked up): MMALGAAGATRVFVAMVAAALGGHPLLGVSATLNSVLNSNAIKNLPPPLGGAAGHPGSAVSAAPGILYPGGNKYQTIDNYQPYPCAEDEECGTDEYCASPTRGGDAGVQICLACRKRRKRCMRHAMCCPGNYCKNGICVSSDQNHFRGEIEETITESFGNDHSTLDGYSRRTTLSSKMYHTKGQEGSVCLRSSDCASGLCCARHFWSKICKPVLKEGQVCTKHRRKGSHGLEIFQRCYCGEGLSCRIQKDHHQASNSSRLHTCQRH
Sequence of Torsin-1A-interacting protein 1 (Homo sapiens) (Q5JTV8 whole entry, looked up): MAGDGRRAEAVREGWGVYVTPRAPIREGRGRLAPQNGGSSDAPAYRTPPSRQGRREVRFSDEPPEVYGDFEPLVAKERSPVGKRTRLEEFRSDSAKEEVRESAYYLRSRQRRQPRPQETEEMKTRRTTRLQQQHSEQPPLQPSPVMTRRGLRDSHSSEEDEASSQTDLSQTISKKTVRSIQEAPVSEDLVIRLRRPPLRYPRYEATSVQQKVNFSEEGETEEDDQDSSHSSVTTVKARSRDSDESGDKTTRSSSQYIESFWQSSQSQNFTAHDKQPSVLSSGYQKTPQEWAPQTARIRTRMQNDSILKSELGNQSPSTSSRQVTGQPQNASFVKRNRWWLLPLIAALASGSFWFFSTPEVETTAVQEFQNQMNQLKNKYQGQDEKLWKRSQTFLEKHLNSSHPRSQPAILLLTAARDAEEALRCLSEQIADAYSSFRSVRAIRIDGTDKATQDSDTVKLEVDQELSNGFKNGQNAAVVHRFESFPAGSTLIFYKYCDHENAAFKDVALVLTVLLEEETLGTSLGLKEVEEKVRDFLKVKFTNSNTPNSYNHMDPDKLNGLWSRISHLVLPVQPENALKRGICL
Sequence of Follistatin-related protein 3 (Homo sapiens) (O95633 whole entry, looked up): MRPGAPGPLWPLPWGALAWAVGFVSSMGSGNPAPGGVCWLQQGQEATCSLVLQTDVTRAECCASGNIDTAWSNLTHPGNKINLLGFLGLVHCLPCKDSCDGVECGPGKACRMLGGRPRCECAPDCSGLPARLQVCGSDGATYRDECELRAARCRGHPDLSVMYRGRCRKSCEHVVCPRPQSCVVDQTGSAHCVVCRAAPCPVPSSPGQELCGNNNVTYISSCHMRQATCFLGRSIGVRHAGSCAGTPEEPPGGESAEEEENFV
Sequence of Alpha-bungarotoxin (Bungarus multicinctus) (P60615 whole entry, looked up): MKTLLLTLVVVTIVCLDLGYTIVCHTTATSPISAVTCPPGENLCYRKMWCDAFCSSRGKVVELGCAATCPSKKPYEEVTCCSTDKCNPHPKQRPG
Sequence of Fibroblast growth factor 10 (Homo sapiens) (O15520 whole entry, looked up): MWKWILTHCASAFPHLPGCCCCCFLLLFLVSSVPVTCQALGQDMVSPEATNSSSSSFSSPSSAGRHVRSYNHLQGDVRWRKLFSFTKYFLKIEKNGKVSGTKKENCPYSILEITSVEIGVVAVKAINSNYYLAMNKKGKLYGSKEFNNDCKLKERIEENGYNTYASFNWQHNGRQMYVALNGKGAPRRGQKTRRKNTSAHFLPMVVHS
Sequence of Epidermal growth factor receptor (Homo sapiens) (P00533 whole entry, looked up): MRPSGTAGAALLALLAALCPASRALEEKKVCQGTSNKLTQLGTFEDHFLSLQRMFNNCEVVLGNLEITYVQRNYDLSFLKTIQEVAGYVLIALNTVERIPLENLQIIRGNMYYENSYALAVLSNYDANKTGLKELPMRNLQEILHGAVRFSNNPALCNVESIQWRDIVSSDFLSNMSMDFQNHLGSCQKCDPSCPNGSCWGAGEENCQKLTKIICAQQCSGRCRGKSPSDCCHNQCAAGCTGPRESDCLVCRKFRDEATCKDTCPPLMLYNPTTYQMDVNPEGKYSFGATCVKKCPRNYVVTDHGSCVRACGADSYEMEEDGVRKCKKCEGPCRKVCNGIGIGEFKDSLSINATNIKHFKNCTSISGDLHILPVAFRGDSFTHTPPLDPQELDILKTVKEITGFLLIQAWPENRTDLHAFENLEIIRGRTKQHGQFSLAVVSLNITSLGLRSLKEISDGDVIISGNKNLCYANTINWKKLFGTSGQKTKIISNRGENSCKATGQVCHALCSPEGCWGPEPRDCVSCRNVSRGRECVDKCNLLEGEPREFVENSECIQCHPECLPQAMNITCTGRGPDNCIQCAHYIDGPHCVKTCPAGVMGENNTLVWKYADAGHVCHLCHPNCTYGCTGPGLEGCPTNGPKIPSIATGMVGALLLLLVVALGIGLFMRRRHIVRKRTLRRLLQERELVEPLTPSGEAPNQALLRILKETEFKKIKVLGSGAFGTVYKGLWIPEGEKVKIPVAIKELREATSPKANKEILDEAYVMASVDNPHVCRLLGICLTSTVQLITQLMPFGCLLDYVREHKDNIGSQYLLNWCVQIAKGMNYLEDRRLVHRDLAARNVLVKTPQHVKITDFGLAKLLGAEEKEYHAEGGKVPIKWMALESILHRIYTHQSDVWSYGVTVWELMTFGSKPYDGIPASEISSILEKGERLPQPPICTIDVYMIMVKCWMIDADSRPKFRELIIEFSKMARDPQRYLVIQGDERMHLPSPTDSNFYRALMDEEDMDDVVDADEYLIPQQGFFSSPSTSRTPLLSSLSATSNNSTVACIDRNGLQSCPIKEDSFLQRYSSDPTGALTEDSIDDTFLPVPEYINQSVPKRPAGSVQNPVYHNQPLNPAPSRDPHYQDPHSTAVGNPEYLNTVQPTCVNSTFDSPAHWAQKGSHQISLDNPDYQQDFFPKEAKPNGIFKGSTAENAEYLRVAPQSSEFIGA

For the compound `C[C@@H]1ON(c2ccccc2)[C@H](c2ccccc2)[C@H]1C(=O)O`, the composite z-score is -0.344 in assay [1]; -0.158 in [2]; -0.269 in [3]; 0.777 in assay [5]; 0.362 in assay [6]; -0.436 in [7]. Besides, the composite z-score in assay [8] was -0.213; in assay [9], 0.796; in assay [10] it was -0.367; in [11] it was -0.429; in assay [13], 0.25; in assay [14] it was 0.0717. Further, the composite z-score was -0.124 in [15]; 0.0377 in assay [16]; -0.2 in assay [17]; 0.618 in [18]; 0.109 in [19]; 0.167 in assay [20]. For the same compound, the values for the z-score in assay [4] and in assay [12] were 0.221 (inactive) and 0.387, respectively.
For the compound `COCCOC(=O)N1C(=O)[C@@]2(c3ccccc31)[C@H](C(=O)N1CCN(c3ncccn3)CC1)[C@H]1C(=O)O[C@H](c3ccccc3)[C@H](c3ccccc3)N1[C@@H]2c1ccccc1OCCO`, the composite z-score in [1] is 1.33; in [2], -0.0994; in [3], -0.41; in [5] it was 1.17; in [6], 1.31; in [7], 0.575. In addition, the composite z-score amounted to 1.15 in [8]; 0.778 in assay [9]; 0.888 in assay [10]; 1.35 in assay [11]; 0.687 in [13]; 0.902 in [14]. For the same compound, the composite z-score in assay [15] is 0.369; in [16], -0.0462; in assay [17], 0.704; in assay [18], 0.26; in assay [19], 0.405; in assay [20], 0.749. In addition, the z-score in assay [4] is -1.05 (inactive); in assay [12], -1.79.
With `COC(=O)[C@@]1(Cc2ccccc2)[C@H]2c3cc(C(=O)N(C)C)n(CCSC(=N)N)c3C[C@H]2CN1C(=O)c1ccccc1`, the composite z-score was 1.16 in assay [1]; 0.743 in assay [2]; 1 in assay [3]; -0.315 in [5]; -0.102 in [6]; -0.649 in assay [7]. Moreover, the composite z-score was -0.406 in assay [8]; -1.49 in [9]; 1.01 in [10]; -0.98 in [11]; -0.76 in assay [13]; 0.96 in assay [14]. Besides, the composite z-score was 0.0575 in [15]; -0.0006 in [16]; -0.138 in [17]; 1.39 in [18]; 3.21 in assay [19]; -0.351 in assay [20]. Moreover, the results for the z-score in assay [4] and in assay [12] were 0.61 (inactive) and -0.588, respectively.
Turning to `COC(=O)C1=CC(CCCO)=CC(c2cccs2)N(Cc2cc3c(cc2Br)OCO3)C=C1C(=O)OC` (stereo not given), the composite z-score in [1] stood at 1.53; in assay [2], 0.718; in assay [3], 0.628; in assay [5], 1.17; in assay [6], 1.3; in assay [7] it was 0.511. Moreover, the composite z-score in assay [8] was determined as 0.908; in assay [9] it was 0.166; in [10], 1.01; in assay [11] it was 0.931; in [13], 0.578; in [14] it was 1.69. For the same compound, the composite z-score is 0.458 in [15]; 0.0618 in assay [16]; 0.246 in [17]; -0.0381 in [18]; 0.834 in assay [19]; 2.49 in assay [20]. Also, the z-score is -0.478 (inactive) in assay [4] and -1.64 in assay [12].
With `O=C1C[C@@](C(=O)NCc2ccccc2)(c2ccc([N+](=O)[O-])cc2)[C@@H](c2ccc(CO)cc2)N1C1CCCCC1`, the composite z-score was 1.34 in assay [1]; -0.437 in [2]; 0.538 in [3]; 0.42 in [5]; 0.97 in [6]; 0.123 in assay [7]. Moreover, the composite z-score in assay [8] was 0.645; in assay [9], 0.0339; in assay [10] it was 0.953; in assay [11] it was 0.653; in assay [13] it was 0.399; in assay [14], -0.175. Also, the composite z-score in assay [15] was -0.386; in assay [16], 0.0273; in assay [17] it was 0.0697; in assay [18], 0.786; in assay [19] it was 1.46; in assay [20] it was 1.72. Further, the z-score in assay [4] is -1.97 (inactive); in assay [12], -1.24.
Turning to `C=C(C)[C@@H]1CC=C(C(O)C2C=CC3C(=O)N(c4ccccc4)C(=O)C3N2Nc2ccc([N+](=O)[O-])cc2)CC1` (stereo not given in full), the composite z-score was -0.0606 in [1]; 0.32 in [2]; 0.822 in assay [3]; 1.27 in assay [5]; 1.31 in assay [6]; 0.613 in assay [7]. Also, the composite z-score in assay [8] was 1.44; in assay [9], -0.103; in [10], 0.883; in [11] it was 1.46; in assay [13], 1.26; in assay [14] it was -0.0515. Further, the composite z-score in assay [15] is 0.261; in assay [16] it was -0.0222; in [17], -0.0119; in assay [18] it was 1.24; in [19], -0.151; in assay [20] it was 0.839. The values for the z-score in assay [4] and in [12] were -0.682 (inactive) and -0.315, respectively.
